Assay results reported in PubChem BioAssay (NCATS).
Records with an inconclusive call do not appear. Unmarked numbers belong to inactive results. Activity calls are given as the source filed them. The call rests on the fitted dose curve; in most records, active means well fitted curve in the direction sought with a large enough effect; inconclusive means small, poorly fitted or top-dose-only effect, or another doubt; inactive means no such curve, though single readings can be large; an effect the other way counts as inactive or inconclusive.

Experiment: qHTS of pediatric cancer cell lines to identify multiple opportunities for drug repurposing: Primary screen for RD cells (AID 1347104);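 further: plate controls were DMSO for no effect and bortezomib for full effect; nearly all actives have a fitted effect of over 55% in size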
Settings: RD rhabdomyosarcoma viability, CellTiter-Glo luminescence, 48 h; series mostly up to 46 µM; activity change, negative = cytotoxic: at the top concentration
In short: (§1)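 Phenotypic viability qHTS, 48 h compound exposure, CellTiter-Glo luminescence read-out; multi-concentration dosing so that potency and efficacy derive directly from the primary screen's curves.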
For CCN(CC)C(=O)Nc1ccc(OCC(O)CNC(C)(C)C)c(C(C)=O)c1 (stereo not drawn), the “activity change, negative = cytotoxic” value was 1.65%. For CC(C)(O)c1ccccc1CC[C@@H](SCC1(CC(=O)O)CC1)c1cccc(/C=C/c2ccc3ccc(Cl)cc3n2)c1, the “activity change, negative = cytotoxic” value was 18.4%. With Cc1cc2c(cc1S(N)(=O)=O)S(=O)(=O)CCC2 the “activity change, negative = cytotoxic” value was 7.34%. NC(N)=NCCC[C@H](N)C(=O)O showed an activity change, negative = cytotoxic of 2.4% [at 4.84 µM]. In the case of CC(C)(C)C(=O)C(Oc1ccc(Cl)cc1)n1ccnc1 (stereo not drawn), the “activity change, negative = cytotoxic” value is reported as 0.362%. In the case of O=C(O)c1ccccc1-c1ccc(C(F)(F)F)cc1, the “activity change, negative = cytotoxic” value is reported as 18.6%. With CC(=O)Oc1c(C)c(C)c2c(c1C)CC[C@@](C)(CCC[C@H](C)CCC[C@H](C)CCCC(C)C)O2 the “activity change, negative = cytotoxic” value was 6.86%. With Cc1c(Cl)cccc1Nc1ccccc1C(=O)O the “activity change, negative = cytotoxic” value was 0.425%. With CCOc1ccc2ccccc2c1C(=O)N[C@@H]1C(=O)N2[C@@H]1SC(C)(C)[C@@H]2C(=O)O the “activity change, negative = cytotoxic” value was 15.2%. In the case of CCCCCCCCCCCCCCCC(=O)NCCO, the “activity change, negative = cytotoxic” value is reported as 6.55%. For Cc1ccc(C(C)C)cc2c(C)ccc1-2, the “activity change, negative = cytotoxic” value was 10.2%. With O=C1O[C@H](CO)[C@@H](O)[C@H](O)[C@H]1O the “activity change, negative = cytotoxic” value was 3.03%. With CC(=O)Oc1ccc(C2(c3ccc(OC(C)=O)cc3)C(=O)Nc3ccccc32)cc1 the “activity change, negative = cytotoxic” value was -13.4%. In the case of COc1ccc2cc1Oc1cc3c(cc1OC)CC[N+](C)(C)[C@H]3Cc1ccc(cc1)Oc1c(OC)c(OC)cc3c1[C@@H](C2)[N+](C)(C)CC3, the “activity change, negative = cytotoxic” value is reported as 14.6%. With CC1=C(CC(=O)O)c2cc(F)ccc2/C1=C\c1ccc(S(C)(=O)=O)cc1 the “activity change, negative = cytotoxic” value was -5.31%. With C#CCN(C)Cc1ccccc1 the “activity change, negative = cytotoxic” value was 16.2%. In the case of Cc1ncc([N+](=O)[O-])n1CC(O)CCl (stereo not drawn), the “activity change, negative = cytotoxic” value is reported as 3.22%. In the case of C[C@@H](O)[C@H](N)C(=O)O, the “activity change, negative = cytotoxic” value is reported as 17% [at 16.1 µM]. With Nc1nc2c(ncn2CCC(CO)CO)c(=O)[nH]1 the “activity change, negative = cytotoxic” value was 4.44%. With CCOc1nc2cccc(C(=O)O)c2n1Cc1ccc(-c2ccccc2-c2nn[nH]n2)cc1 the “activity change, negative = cytotoxic” value was 15%. With CC1(C)OC(=O)NC1=O the “activity change, negative = cytotoxic” value was 16.1%. In the case of CCCOC(=O)c1ccccc1, the “activity change, negative = cytotoxic” value is reported as 13.7%. In the case of COc1cc(C)c(Cc2cnc(N)nc2N)cc1OC, the “activity change, negative = cytotoxic” value is reported as 9.79%. In the case of CC(=O)CCC(=O)O, the “activity change, negative = cytotoxic” value is reported as 13.5%. For [O-][n+]1cccc(CO)c1, the “activity change, negative = cytotoxic” value was 6.33%. In the case of Oc1cn2c(n1)Nc1ccc(Cl)c(Cl)c1C2, the “activity change, negative = cytotoxic” value is reported as 10.4% [at 16.1 µM]. For C[C@@H]1CN(c2c(F)c(F)c3c(=O)c(C(=O)O)cn(C4CC4)c3c2F)C[C@H](C)N1, the “activity change, negative = cytotoxic” value was 11.6% [at 16.1 µM]. For CC1=C(CC(=O)O)c2cc(F)ccc2/C1=C\c1ccc(S(C)=O)cc1 (stereo not drawn), the “activity change, negative = cytotoxic” value was 9.1%. For NC1CCN(c2cccc(Cl)n2)CC1, the “activity change, negative = cytotoxic” value was -2.77%. With COc1ccc2c(c1)C(=O)N(CCc1ccc(S(=O)(=O)NC(=O)NC3CCCCC3)cc1)C(=O)C2(C)C the “activity change, negative = cytotoxic” value was -9.68%. For Oc1cccc(O)c1, the “activity change, negative = cytotoxic” value was 12.6%. For CC(COc1ccccc1)NC(C)C(O)c1ccc(O)cc1 (stereo not drawn), the “activity change, negative = cytotoxic” value was 10.5%. In the case of CC1(C)S[C@@H]2[C@H](NC(=O)Cc3ccccc3)C(=O)N2[C@H]1C(=O)O (tested in a mixture with another compound), the “activity change, negative = cytotoxic” value is reported as 13.5%. In the case of CCC(=O)Nc1ccc(O)cc1, the “activity change, negative = cytotoxic” value is reported as 7.64%. For CC[C@@]1(c2ccccc2)NC(=O)N(C)C1=O, the “activity change, negative = cytotoxic” value was 16.3%. With Cn1c(=O)c2c(ncn2CC2OCCO2)n(C)c1=O the “activity change, negative = cytotoxic” value was 9.93%. With C[C@@H]1CCN(C(=O)[C@H](CCCN=C(N)N)NS(=O)(=O)c2cccc3c2NC[C@H](C)C3)[C@@H](C(=O)O)C1 the “activity change, negative = cytotoxic” value was 14.3%. With Cc1ncc(COP(=O)(O)O)c(C=O)c1O the “activity change, negative = cytotoxic” value was 14.8%. In the case of C[C@@H]1CC[C@@]2(OC1)O[C@H]1C[C@H]3[C@@H]4CC[C@H]5C[C@@H](O)CC[C@]5(C)[C@H]4CC(=O)[C@]3(C)[C@H]1[C@@H]2C, the activity change, negative = cytotoxic is reported as 12.6% [at 4.84 µM].

Experiment: qHTS of pediatric cancer cell lines to identify multiple opportunities for drug repurposing: Primary screen for MG 63 (6-TG R) cells (AID 1347105); further: nearly all actives have a fitted effect of over 50% in size; further: potency means the concentration at half of the fitted maximal effect; on activity change, negative = cytotoxic: on the % scale 0 is the no-effect control and ±100 the full control effect
Settings: MG 63 (6-TG R) viability, CellTiter-Glo, 48 h; series mostly up to 46 µM; activity change, negative = cytotoxic: at the top concentration
In short: as §1
For CCN(CC)C(=O)Nc1ccc(OCC(O)CNC(C)(C)C)c(C(C)=O)c1 (stereo not drawn), the “activity change, negative = cytotoxic” value was 12%. In the case of CC(C)(O)c1ccccc1CC[C@@H](SCC1(CC(=O)O)CC1)c1cccc(/C=C/c2ccc3ccc(Cl)cc3n2)c1, the “activity change, negative = cytotoxic” value is reported as -12.2%. For Cc1cc2c(cc1S(N)(=O)=O)S(=O)(=O)CCC2, the “activity change, negative = cytotoxic” value was -11.9%. Work on NC(N)=NCCC[C@H](N)C(=O)O yielded an activity change, negative = cytotoxic of -20.2% [at 4.84 µM]. With CC(C)(C)C(=O)C(Oc1ccc(Cl)cc1)n1ccnc1 (stereo not drawn) the “activity change, negative = cytotoxic” value was -25.5%. With O=C(O)c1ccccc1-c1ccc(C(F)(F)F)cc1 the “activity change, negative = cytotoxic” value was -7.83%. For CC(=O)Oc1c(C)c(C)c2c(c1C)CC[C@@](C)(CCC[C@H](C)CCC[C@H](C)CCCC(C)C)O2, the “activity change, negative = cytotoxic” value was 7.38%. In the case of Cc1c(Cl)cccc1Nc1ccccc1C(=O)O, the “activity change, negative = cytotoxic” value is reported as -22.2%. With CCOc1ccc2ccccc2c1C(=O)N[C@@H]1C(=O)N2[C@@H]1SC(C)(C)[C@@H]2C(=O)O the “activity change, negative = cytotoxic” value was -15.3%. With CCCCCCCCCCCCCCCC(=O)NCCO the “activity change, negative = cytotoxic” value was -12.4%. With Cc1ccc(C(C)C)cc2c(C)ccc1-2 the “activity change, negative = cytotoxic” value was 3.03%. For O=C1O[C@H](CO)[C@@H](O)[C@H](O)[C@H]1O, the “activity change, negative = cytotoxic” value was -8.2%. For CC(=O)Oc1ccc(C2(c3ccc(OC(C)=O)cc3)C(=O)Nc3ccccc32)cc1, the Potency was 168 nM (active). For COc1ccc2cc1Oc1cc3c(cc1OC)CC[N+](C)(C)[C@H]3Cc1ccc(cc1)Oc1c(OC)c(OC)cc3c1[C@@H](C2)[N+](C)(C)CC3, the “activity change, negative = cytotoxic” value was -21.7%. In the case of CC1=C(CC(=O)O)c2cc(F)ccc2/C1=C\c1ccc(S(C)(=O)=O)cc1, the “activity change, negative = cytotoxic” value is reported as -10.8%. With C#CCN(C)Cc1ccccc1 the “activity change, negative = cytotoxic” value was -6.25%. For Cc1ncc([N+](=O)[O-])n1CC(O)CCl (stereo not drawn), the “activity change, negative = cytotoxic” value was 39.8%. With C[C@@H](O)[C@H](N)C(=O)O the “activity change, negative = cytotoxic” value was -20.2% [at 16.1 µM]. In the case of Nc1nc2c(ncn2CCC(CO)CO)c(=O)[nH]1, the “activity change, negative = cytotoxic” value is reported as -6.96%. For CCOc1nc2cccc(C(=O)O)c2n1Cc1ccc(-c2ccccc2-c2nn[nH]n2)cc1, the “activity change, negative = cytotoxic” value was -12.8%. In the case of CC1(C)OC(=O)NC1=O, the “activity change, negative = cytotoxic” value is reported as -13.5%. For CCCOC(=O)c1ccccc1, the “activity change, negative = cytotoxic” value was -9.87%. For COc1cc(C)c(Cc2cnc(N)nc2N)cc1OC, the “activity change, negative = cytotoxic” value was -24.7%. With CC(=O)CCC(=O)O the “activity change, negative = cytotoxic” value was 0.533%. For [O-][n+]1cccc(CO)c1, the “activity change, negative = cytotoxic” value was -11.3%. For Oc1cn2c(n1)Nc1ccc(Cl)c(Cl)c1C2, the “activity change, negative = cytotoxic” value was -10.5% [at 16.1 µM]. In the case of C[C@@H]1CN(c2c(F)c(F)c3c(=O)c(C(=O)O)cn(C4CC4)c3c2F)C[C@H](C)N1, the “activity change, negative = cytotoxic” value is reported as 55.6% [at 16.1 µM]. With CC1=C(CC(=O)O)c2cc(F)ccc2/C1=C\c1ccc(S(C)=O)cc1 (stereo not drawn) the “activity change, negative = cytotoxic” value was 4.96%. For NC1CCN(c2cccc(Cl)n2)CC1, the “activity change, negative = cytotoxic” value was -3.02%. In the case of COc1ccc2c(c1)C(=O)N(CCc1ccc(S(=O)(=O)NC(=O)NC3CCCCC3)cc1)C(=O)C2(C)C, the “activity change, negative = cytotoxic” value is reported as -26.2%. In the case of Oc1cccc(O)c1, the “activity change, negative = cytotoxic” value is reported as -0.879%. With CC(COc1ccccc1)NC(C)C(O)c1ccc(O)cc1 (stereo not drawn) the “activity change, negative = cytotoxic” value was 8.18%. With CC1(C)S[C@@H]2[C@H](NC(=O)Cc3ccccc3)C(=O)N2[C@H]1C(=O)O (tested in a mixture with another compound) the “activity change, negative = cytotoxic” value was -12%. In the case of CCC(=O)Nc1ccc(O)cc1, the “activity change, negative = cytotoxic” value is reported as 9.57%. For CC[C@@]1(c2ccccc2)NC(=O)N(C)C1=O, the “activity change, negative = cytotoxic” value was -20.1%. In the case of Cn1c(=O)c2c(ncn2CC2OCCO2)n(C)c1=O, the “activity change, negative = cytotoxic” value is reported as -11.2%. For C[C@@H]1CCN(C(=O)[C@H](CCCN=C(N)N)NS(=O)(=O)c2cccc3c2NC[C@H](C)C3)[C@@H](C(=O)O)C1, the “activity change, negative = cytotoxic” value was -5.53%. For Cc1ncc(COP(=O)(O)O)c(C=O)c1O, the “activity change, negative = cytotoxic” value was -26.5%. C[C@@H]1CC[C@@]2(OC1)O[C@H]1C[C@H]3[C@@H]4CC[C@H]5C[C@@H](O)CC[C@]5(C)[C@H]4CC(=O)[C@]3(C)[C@H]1[C@@H]2C gave an activity change, negative = cytotoxic of -5.19% [at 4.84 µM].
